Results reported in PubChem BioAssay.
For some assays here: Potency and affinity values are given separately. This is one part of the list. Active and inactive are the calls of the source.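 Rule for the calls, unless noted: active = compounds whose fluorescence signal differed from control wells by over 3 SD, either direction, in both duplicate plates; inactive = the rest.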

Columns and labels:
[1] = molecular target: Short transient receptor potential channel 4 (Mus musculus) (UniProt Q9QUQ5); assay: mouse TRPC4 membrane potential modulation by TRPC6 hits, confirmation, selectivity assay for TRPC6 inhibitor project, cell-based, second specificity screen, HEK293 TRPC4/mu-opioid (AID 2776); settings: HEK293 TRPC4/MOR, membrane potential dye fluorescence, at 10 µM, channel activated by saturating DAMGO dose; active compounds read high
[2] = test system: transient receptor potential cation channel C4 (TRPC4), mouse; assay: mouse TRPC4 modulation by TRPC6 hits, confirmation, selectivity assay for TRPC6 inhibitor project, cell-based, HEK293 TRPC4/mu-opioid, membrane potential dye (AID 2777;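 active = rise or fall in signal beyond 3 SD of buffer-only wells in both replicate plates, either sign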;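 note: integrated kinetic ratio of fluorescence range over baseline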); settings: membrane potential fluorescence, at 10 µM
[3] = nonspecific membrane potential effects, parental HEK293, confirmation, counter-screen for TRPC6 inhibitor project, cell-based, second counter screen (AID 2779;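 active = membrane potential signal moving either way by over 3 SD of the maximum-effect control, in both duplicate plates, meaning non-specific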); settings: parental HEK293 membrane potential dye fluorescence; at 10 µM; maximal acetylcholine challenge after compound addition
[4] = membrane potential modulation in parental HEK293, confirmation, counter-screen for TRPC6 inhibitor project, cell-based (AID 2780;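 active = membrane potential signal shifting up or down by more than 3 SD of buffer-only wells, on both duplicate plates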;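 for membrane potential signal change: plate controls were buffer EC0 wells for no effect and acetylcholine ECmax wells for full effect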); settings: parental HEK293 membrane potential dye fluorescence; at 10 µM
[5] = molecular target: Short transient receptor potential channel 6 (Mus musculus) (UniProt Q61143); assay: mouse TRPC6 channel inhibitors, confirmation, HEK293 cells, membrane potential dye, duplicate (AID 488960;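 active = fluorescence ratio falls more than 5 SD below the full-stimulation control mean, in both duplicate runs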;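 for inhibition: integrated fluorescence ratio of peak minus minimum over baseline after agonist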); settings: ACh-evoked depolarization, at 10 µM; active compounds read high
[6] = molecular target: Short transient receptor potential channel 6 (Mus musculus) (UniProt Q61143); assay: inhibition of mouse TRPC6 channel, confirmation, selectivity assay for TRPC4 inhibitor project, cell-based, HEK293, membrane potential dye, duplicate (AID 434948;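 active = active in primary screen and both duplicates, each dropping signal beyond three positive-control SD with fluorescence still positive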); settings: HEK293 TRPC6, membrane potential dye fluorescence, at 10 µM, stimulated with maximal-effect acetylcholine; active compounds read high
[7] = molecular target: Short transient receptor potential channel 6 (Mus musculus) (UniProt Q61143); assay: activation of mouse TRPC6 channel, confirmation, selectivity assay for TRPC4 activator project, cell-based, HEK293, membrane potential dye, duplicate (AID 434950;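 active = membrane potential signal rise above negative control mean plus 3 SD in both duplicates, also active in the earlier TRPC4 screen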;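 for activation: 0% = buffer only wells and 100% = acetylcholine maximal-effect wells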); settings: HEK293 TRPC6, membrane potential fluorescence, at 10 µM; active compounds read high
[8] = molecular target: Short transient receptor potential channel 6 (Mus musculus) (UniProt Q61143); assay: TRPC6 potentiation by TRPC4 potentiator hits, confirmation, selectivity assay for TRPC4 potentiator project, HEK293 cells, membrane potential dye, duplicate (AID 434952;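 active = compound raising the membrane signal above positive-control mean plus 3 SD in both repeats, and a primary screen hit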); settings: HEK293 TRPC6, membrane potential dye fluorescence, at 10 µM, maximal acetylcholine added after compound; active compounds read high
[9] = molecular target: Short transient receptor potential channel 6 (Mus musculus) (UniProt Q61143); assay: mouse TRPC6 channel activators, confirmation, HEK293 cells, membrane potential dye, duplicate (AID 488961;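 active = ratio signal rise beyond 5 SD above unstimulated control wells' mean, seen in both duplicate runs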); settings: HEK293-TRPC6 membrane potential dye fluorescence, FDSS, at 10 µM; active compounds read high
[10] = test system: TRPC4 beta (transient receptor potential cation channel C4), mouse; assay: activators of mouse TRPC4 channel, confirmation, cell-based, Fluo4 calcium, HEK293 TRPC4beta/mu-opioid, duplicates, 10 µM (AID 2426;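 active = fluorescence ratio normalized to control raised more than 50% in primary screen plus both repeat runs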;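 note: percent rise of integrated ratio over buffer wells lacking compound which define 0%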); settings: Fluo4 calcium fluorescence, at 10 µM; active compounds read high
[11] = test system: transient receptor potential cation channel C4 beta (TRPC4), mouse; assay: activators of mouse TRPC4 channel, confirmation, cell-based, second round, Fluo4, HEK293 TRPC4beta/mu-opioid, 1 µM (AID 2461;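 active = primary screen active and over 50% activation in each of two duplicate runs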); settings: Fluo4 calcium fluorescence, at 1 µM; active compounds read high
[12] = test system: TRPC4 (transient receptor potential cation channel C4 beta), mouse; assay: positive allosteric modulators of mouse TRPC4, confirmation, cell-based, second round, Fluo-4, HEK293 TRPC4beta/mu-opioid, 1 µM (AID 2554;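 active = primary screen hit whose fluorescence ratio, in both repeats, exceeds the weak agonist control mean by 3 SD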); settings: DAMGO EC20, Fluo-4 calcium flux, at 1 µM; active compounds read high
[13] = test system: TRPC4 beta (transient receptor potential cation channel C4), mouse; assay: positive allosteric modulators of mouse TRPC4, confirmation, cell-based, Fluo-4, HEK293 TRPC4beta/mu-opioid (AID 2555;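 active = primary screen hit whose calcium fluorescence ratio, in both repeats, exceeds the weak agonist control mean by 3 SD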); settings: DAMGO EC20, Fluo-4 calcium flux, at 10 µM; active compounds read high
[14] = molecular target: Short transient receptor potential channel 4 (Mus musculus) (UniProt Q9QUQ5); assay: inhibitors of mouse TRPC4 channel, confirmation, cell-based, Fluo4, HEK293 TRPC4beta/mu-opioid (AID 2636;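 active = calcium signal cut by more than 3 SD below the full-agonist control yet still positive, in both repeats and the earlier primary screen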); settings: DAMGO, Fluo4 calcium flux, at 10 µM; active compounds read high
[15] = molecular target: Short transient receptor potential channel 4 (Mus musculus) (UniProt Q9QUQ5); assay: inhibitors of mouse TRPC4 channel, confirmation, cell-based, second round, Fluo4, HEK293 TRPC4beta/mu-opioid, 1 µM (AID 2637;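 active = calcium signal ratio cut to more than 3 SD under the fully stimulated control mean yet still positive, in both repeats and the primary screen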); settings: Fluo4 calcium flux, DAMGO, at 1 µM; active compounds read high
[16] = molecular target: Short transient receptor potential channel 4 (Mus musculus) (UniProt Q9QUQ5); assay: mouse TRPC4 channel inhibitors, dose response, cell-based, HEK293 TRPC4/mu-opioid, Fluo-4 calcium (AID 434942;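 active = primary screen inhibitor hit that blocks the TRPC4 channel at some tested dose, yielding a dose curve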)
[17] = molecular target: Short transient receptor potential channel 4 (Mus musculus) (UniProt Q9QUQ5); assay: calcium flux activators in TRPC4/5HT1a cells, counter-screen for TRPC4 activator project, cell-based, second counter screen, HEK293 TRPC4/5HT1a, Fluo-4 (AID 434977;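 active = calcium signal rise above buffer-control mean plus 5 SD in both duplicates, and also a hit in the primary screen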;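 note: plate controls were assay buffer for no effect and maximal serotonin response for full effect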); settings: Fluo-4 calcium flux, at 10 µM; active compounds read high
[18] = calcium flux inhibitors in TRPC4/5HT1a cells, confirmation, counter-screen for TRPC4 inhibitor project, cell-based, second counter screen, HEK293 TRPC4/5HT1a, Fluo-4 (AID 434978;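 active = primary screen active whose calcium signal fell more than 3 SD beyond the full-serotonin control mean in both duplicate plates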;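 note: serotonin given first at submaximal then at maximal dose after compound preincubation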); settings: Fluo-4 calcium flux, at 10 µM, serotonin added to trigger calcium flux; active compounds read high
[19] = test system: TRPC4 (mouse), co-expressed with 5HT1a in HEK293; assay: calcium flux potentiators in TRPC4/5HT1a cells, confirmation, counter-screen for TRPC4 potentiator project, cell-based, second counter screen, HEK293 TRPC4/5HT1a, Fluo-4 (AID 434979;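 active = signal rise over 3 SD above mean of control wells given weak agonist, in both repeats and first screen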); settings: Fluo-4 calcium flux, at 10 µM, serotonin added at its EC20 dose; active compounds read high
[20] = calcium flux activation in mu-opioid HEK293 cells, confirmation, counter-screen for TRPC4 activator project, cell-based, HEK293 mu-opioid receptor line (AID 449723;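 active = hit in primary screen, with calcium signal over 5 SD above buffer well mean in both duplicates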;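 note: counter screen cells carry the mu-opioid receptor alone and lack TRPC4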); settings: Fluo-4 calcium fluorescence, at 10 µM; active compounds read high
[21] = calcium flux enhancement in mu-opioid HEK293 cells, confirmation, counter-screen for TRPC4 allosteric potentiator project, cell-based, HEK293 mu-opioid receptor line (AID 449724;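 active = calcium signal rise more than 3 SD above the low-dose agonist control mean, in both duplicate plates and the primary screen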); settings: Fluo-4 calcium flux, at 10 µM, compound added before EC20 DAMGO stimulus; active compounds read high
[22] = thallium flux activation in parental CHO cells, counter-screen for KCNQ1 potentiator project (AID 493006;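 active = duplicate-averaged activation above buffer control mean plus 5 SD of those controls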); settings: parental CHO-K1 cells, FluxOR thallium flux, at 10 µM; active compounds read high
[23] = molecular target: Potassium voltage-gated channel subfamily KQT member 1 (Homo sapiens) (UniProt P51787); assay: KCNQ1 potassium channel potentiators, confirmation, FluxOR thallium flux, CHO cells, duplicates (AID 493007;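 active = potentiation averaged over duplicate wells exceeding buffer-only control mean by more than 3 SD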;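 note: cells depolarized by a potassium plus thallium sulfate stimulus after compound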); settings: KCNQ1 cell line, FluxOR thallium flux fluorescence, at 10 µM; active compounds read high, % of reference activator effect, buffer zero
[24] = molecular target: Potassium voltage-gated channel subfamily KQT member 2 (Rattus norvegicus) (UniProt O88943); assay: rat KCNQ2 channel potentiation, selectivity assay for KCNQ1 potentiator project, KCNQ2-CHO-K1 cells (AID 493009;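 active = mean duplicate potentiation above the buffer control mean plus 5 SD of buffer wells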;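 note: assay conditions were tuned for KCNQ1 rather than KCNQ2 modulators; signal is max minus min fluorescence divided by baseline after thallium stimulus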); settings: FluxOR thallium flux fluorescence, at 10 µM; active compounds read high, scaled: buffer 0, activator control 100
[25] = molecular target: Potassium voltage-gated channel subfamily KQT member 1 (Homo sapiens) (UniProt P51787); assay: KCNQ1 channel current potentiators, confirmation, orthogonal assay for KCNQ1 potentiator project, IonWorks patch clamp, KCNQ1-CHO cells (AID 493184;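 active = current rise at least 3 SD above the untreated control mean in each of two repeat wells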); settings: automated patch clamp current, at 10 µM; active compounds read high

Short transient receptor potential channel 4 (Mus musculus), sequence (Q9QUQ5 whole entry, looked up): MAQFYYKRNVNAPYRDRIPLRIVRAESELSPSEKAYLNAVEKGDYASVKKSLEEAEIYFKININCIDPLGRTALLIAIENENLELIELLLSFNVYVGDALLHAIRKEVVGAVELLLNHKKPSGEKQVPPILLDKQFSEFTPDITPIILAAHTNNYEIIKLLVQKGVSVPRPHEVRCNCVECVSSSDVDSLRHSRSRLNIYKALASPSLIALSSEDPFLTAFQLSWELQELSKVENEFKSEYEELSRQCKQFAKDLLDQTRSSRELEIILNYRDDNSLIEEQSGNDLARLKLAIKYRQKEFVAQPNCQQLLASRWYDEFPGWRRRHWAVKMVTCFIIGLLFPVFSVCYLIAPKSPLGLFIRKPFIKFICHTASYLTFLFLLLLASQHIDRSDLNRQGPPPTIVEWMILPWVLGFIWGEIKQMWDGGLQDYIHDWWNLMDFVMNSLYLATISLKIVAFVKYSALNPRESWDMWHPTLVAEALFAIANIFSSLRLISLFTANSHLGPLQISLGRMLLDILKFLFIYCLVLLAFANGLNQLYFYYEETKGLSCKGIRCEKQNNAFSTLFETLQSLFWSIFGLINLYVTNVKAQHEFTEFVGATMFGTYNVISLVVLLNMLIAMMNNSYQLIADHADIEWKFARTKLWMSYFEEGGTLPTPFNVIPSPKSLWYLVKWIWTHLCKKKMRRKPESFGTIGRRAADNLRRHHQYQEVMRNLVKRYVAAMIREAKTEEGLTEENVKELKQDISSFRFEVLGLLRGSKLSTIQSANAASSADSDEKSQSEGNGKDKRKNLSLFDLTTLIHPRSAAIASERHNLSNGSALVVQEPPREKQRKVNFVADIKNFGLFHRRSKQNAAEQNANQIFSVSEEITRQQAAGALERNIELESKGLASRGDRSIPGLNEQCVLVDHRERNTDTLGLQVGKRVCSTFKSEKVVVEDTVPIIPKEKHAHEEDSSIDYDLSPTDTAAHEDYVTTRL
Short transient receptor potential channel 6 (Mus musculus), sequence (Q61143 whole entry, looked up): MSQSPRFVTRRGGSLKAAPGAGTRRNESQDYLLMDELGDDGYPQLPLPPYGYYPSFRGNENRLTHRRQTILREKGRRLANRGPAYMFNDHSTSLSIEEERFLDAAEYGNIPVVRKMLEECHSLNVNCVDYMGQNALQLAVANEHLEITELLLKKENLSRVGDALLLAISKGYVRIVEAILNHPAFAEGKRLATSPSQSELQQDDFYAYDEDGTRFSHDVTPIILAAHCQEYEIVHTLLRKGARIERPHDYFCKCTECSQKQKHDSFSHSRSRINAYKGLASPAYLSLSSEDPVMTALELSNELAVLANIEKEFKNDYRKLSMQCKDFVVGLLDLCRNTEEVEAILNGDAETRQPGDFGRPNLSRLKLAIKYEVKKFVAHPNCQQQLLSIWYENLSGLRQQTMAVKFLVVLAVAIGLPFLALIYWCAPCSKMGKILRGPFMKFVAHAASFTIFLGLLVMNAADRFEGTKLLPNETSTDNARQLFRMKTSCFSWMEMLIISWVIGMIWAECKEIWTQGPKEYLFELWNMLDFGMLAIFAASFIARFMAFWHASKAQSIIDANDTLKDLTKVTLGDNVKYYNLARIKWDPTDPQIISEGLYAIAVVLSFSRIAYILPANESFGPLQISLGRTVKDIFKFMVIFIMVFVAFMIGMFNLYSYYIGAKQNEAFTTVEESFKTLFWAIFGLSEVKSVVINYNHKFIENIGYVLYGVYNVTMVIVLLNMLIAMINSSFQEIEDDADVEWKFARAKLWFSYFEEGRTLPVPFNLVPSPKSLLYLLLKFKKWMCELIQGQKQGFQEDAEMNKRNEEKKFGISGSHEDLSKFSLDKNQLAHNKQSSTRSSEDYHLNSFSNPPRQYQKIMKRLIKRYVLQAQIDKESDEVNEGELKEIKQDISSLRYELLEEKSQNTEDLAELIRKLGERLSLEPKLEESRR
Potassium voltage-gated channel subfamily KQT member 1 (Homo sapiens), sequence (P51787 whole entry, looked up): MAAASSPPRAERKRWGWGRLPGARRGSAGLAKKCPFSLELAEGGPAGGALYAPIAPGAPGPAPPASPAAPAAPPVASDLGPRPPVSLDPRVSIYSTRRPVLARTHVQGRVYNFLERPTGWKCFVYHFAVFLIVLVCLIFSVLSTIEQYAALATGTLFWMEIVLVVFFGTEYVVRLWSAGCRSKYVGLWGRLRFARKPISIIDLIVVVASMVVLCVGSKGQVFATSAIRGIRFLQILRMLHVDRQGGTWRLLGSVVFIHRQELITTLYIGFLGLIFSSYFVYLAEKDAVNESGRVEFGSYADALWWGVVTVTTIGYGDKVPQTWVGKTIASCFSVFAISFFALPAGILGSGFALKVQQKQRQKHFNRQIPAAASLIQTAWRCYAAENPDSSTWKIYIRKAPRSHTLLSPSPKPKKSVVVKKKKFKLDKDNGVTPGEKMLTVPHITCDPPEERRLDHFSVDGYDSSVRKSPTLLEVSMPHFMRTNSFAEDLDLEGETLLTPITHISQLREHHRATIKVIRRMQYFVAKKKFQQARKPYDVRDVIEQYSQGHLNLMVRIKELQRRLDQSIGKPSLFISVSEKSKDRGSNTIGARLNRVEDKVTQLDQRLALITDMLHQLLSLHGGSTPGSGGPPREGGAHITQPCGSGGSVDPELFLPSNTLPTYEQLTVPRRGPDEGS
Potassium voltage-gated channel subfamily KQT member 2 (Rattus norvegicus), sequence (O88943 whole entry, looked up): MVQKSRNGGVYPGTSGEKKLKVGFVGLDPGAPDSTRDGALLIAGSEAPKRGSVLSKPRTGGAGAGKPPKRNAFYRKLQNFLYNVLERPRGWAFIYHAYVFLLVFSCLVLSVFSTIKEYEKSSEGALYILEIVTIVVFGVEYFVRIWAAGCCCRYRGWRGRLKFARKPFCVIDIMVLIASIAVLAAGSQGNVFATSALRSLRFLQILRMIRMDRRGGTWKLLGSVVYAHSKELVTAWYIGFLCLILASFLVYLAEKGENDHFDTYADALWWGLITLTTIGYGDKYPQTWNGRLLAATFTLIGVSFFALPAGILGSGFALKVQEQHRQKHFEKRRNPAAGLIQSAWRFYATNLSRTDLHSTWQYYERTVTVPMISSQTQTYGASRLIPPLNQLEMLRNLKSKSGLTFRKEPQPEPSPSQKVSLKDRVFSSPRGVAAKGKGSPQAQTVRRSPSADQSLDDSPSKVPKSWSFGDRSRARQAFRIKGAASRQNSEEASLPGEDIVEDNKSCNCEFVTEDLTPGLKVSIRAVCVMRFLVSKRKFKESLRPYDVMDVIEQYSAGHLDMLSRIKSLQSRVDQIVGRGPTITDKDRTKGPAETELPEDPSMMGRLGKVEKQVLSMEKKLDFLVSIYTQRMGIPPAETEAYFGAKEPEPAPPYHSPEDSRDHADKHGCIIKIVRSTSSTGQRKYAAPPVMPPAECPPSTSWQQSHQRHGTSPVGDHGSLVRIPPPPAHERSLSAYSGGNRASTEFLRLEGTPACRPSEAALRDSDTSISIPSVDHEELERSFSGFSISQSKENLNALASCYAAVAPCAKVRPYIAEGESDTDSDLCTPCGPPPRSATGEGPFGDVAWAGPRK

C[C@H](NC(=O)OC(C)(C)C)c1nnc(SCC(=O)Nc2ccc(Br)cc2)o1
active: membrane potential signal change [4] 0.29%
inactive: outcome [1] | outcome [2] | outcome [3] | outcome [5]

CCCCNc1nc2ccccc2[nH]1
inactive: outcome [6] | outcome [7] | outcome [8]

OCCC1CN(Cc2ccc3nsnc3c2)CCN1C1CCCC1 (stereo not given)
inactive: outcome [1] | outcome [2] | outcome [3] | outcome [4] | outcome [5] | outcome [9]

Cn1c(=O)n(C)c2cc(C(=O)Nc3ccc4c(c3)OCO4)ccc21
inactive: outcome [1] | outcome [3] | outcome [5] | outcome [9]
active: activity change, negative = inhibition [2] -23.4% | membrane potential signal change [4] -371%

CN(C)CCOC(=O)C(c1ccccc1)C1(O)CCCC1 (stereo not given)
active: signal change vs control [3] -39.5% | membrane potential signal change [4] 0.13% | inhibition [5] 90.5%
inactive: outcome [1] | outcome [2] | outcome [9]

CCN(CC)c1ccc2cc(C(N)=O)/c(=N\NC(=O)c3ccncc3)oc2c1
inactive: outcome [5] | outcome [9]
active: inhibition [1] 70.5% | activity change, negative = inhibition [2] 31.7% | signal change vs control [3] -52% | membrane potential signal change [4] 1.95%

COc1ccc(N/C(C)=C2/C(=O)C(=O)N(CCO)C2c2ccc(Br)cc2)cc1 (stereo not given)
active: activation [10] 289% | potentiation [12] 141% | activation [7] 31.5% | activation [17] 57.5% | potentiation [19] 60.7%
inactive: outcome [11] | outcome [13] | outcome [14] | outcome [15] | outcome [16] | outcome [6] | outcome [8] | outcome [18] | outcome [20] | outcome [21]

CCOC(=O)N1CCC(O)(c2cc(C)c(C)cc2C)CC1
inactive: outcome [1] | outcome [2] | outcome [3] | outcome [4]
active: inhibition [5] 55%

COc1ccc(CC(=O)Nc2sc(Cc3ccccc3)c(C)c2C(N)=O)cc1
inactive: outcome [1] | outcome [2] | outcome [3] | outcome [4] | outcome [5] | outcome [9]

CC(C)CCNc1nc(N2CCCC2)c2c(c1C#N)CCN(C)C2
inactive: outcome [3] | outcome [9]
active: inhibition [1] 54% | activity change, negative = inhibition [2] -16.9% | membrane potential signal change [4] -209% | inhibition [5] 71.5%

Cn1c(O)c(/C=N/NC(=O)c2cc3ccccc3cc2O)c2ccccc21
active: activation [10] 81% | potentiation [13] 27% | activation [7] 524% | potentiation, percent of control [8] 238% | activation [17] 59.2% | potentiation [19] 17.8% | activation [20] 82.4% | activation [21] 879%
inactive: outcome [11] | outcome [12] | outcome [14] | outcome [15] | outcome [16] | outcome [6] | outcome [18]

O=C(CCN1CCN(Cc2ccccc2)CC1)Nc1nccs1
active: potentiation [12] 19% | potentiation [13] 11% | potentiation [19] 17%

CCOC(=O)N1CCN(C(=O)c2ccc3c(c2)N(Cc2ccc(C)cc2)CCS3)CC1
active: activity change, negative = inhibition [2] 0.69% | signal change vs control [3] 307%
inactive: outcome [1] | outcome [4] | outcome [5] | outcome [9]

COc1ccc(CNC(=O)c2cc3c(=O)n4ccccc4nc3n(CC3CCCO3)c2=N)cc1 (stereo not given)
inactive: outcome [1] | outcome [5] | outcome [9] | outcome [22] | outcome [23] | outcome [24] | outcome [25]
active: activity change, negative = inhibition [2] -15.8% | signal change vs control [3] 32% | membrane potential signal change [4] -176%

CC(C)c1ccc(OCC(O)Cn2cnc3ccccc32)cc1 (stereo not given)
inactive: outcome [1] | outcome [2] | outcome [3] | outcome [4] | outcome [5] | outcome [9]

O=C1c2ccccc2C(=O)c2c1cccc2N1CCN(Cc2ccccc2)CC1
inactive: outcome [1] | outcome [3] | outcome [9]
active: activity change, negative = inhibition [2] -17% | membrane potential signal change [4] -264% | inhibition [5] 59.7%
